Experimental data taken from the supplement of paper PMC12282887.
± gives the standard deviation of the averaged measurements.

Tests used:
Assay in all cases: promoter activity interaction Z-score (Lux/OD deviation from empty-vector control); higher = stronger promoter induction by the compound
[1] = system: E. coli BW25113 acrABp lux reporter
Method in brief: (§1)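 Wild-type E. coli BW25113 and three single-gene deletion strains, each carrying a low-copy luxCDABE promoter reporter, were grown at 37°C in 40 µl LB Lennox per well of a 384-well plate. Every compound was applied at four 1:2 dilutions in biological duplicates, and OD600 and luminescence were read every 30 min for 12 h. Integration covered 0–8 h for wild type and 1–9 h for deletion strains, and wells under 10% of the median growth value were removed. Scores are Z-transformed residuals of growth-normalised luminescence fitted against a control.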

[2] = system: E. coli BW25113 marRABp lux reporter
Method in brief: as §1

[3] = system: E. coli BW25113 micFp lux reporter
Method in brief: as §1

[4] = system: E. coli BW25113 ompFp lux reporter
Method in brief: as §1

[5] = 0.47 µg/ml, genetic background: wild type
[6] = 0.47 µg/ml, genetic background: ΔmarA
[7] = 0.47 µg/ml, genetic background: Δrob
[8] = 0.47 µg/ml, genetic background: ΔsoxS
[9] = 0.93 µg/ml, genetic background: wild type
[10] = 0.93 µg/ml, genetic background: ΔmarA
[11] = 0.93 µg/ml, genetic background: Δrob
[12] = 0.93 µg/ml, genetic background: ΔsoxS
[13] = 1.9 µg/ml, genetic background: wild type
[14] = 1.9 µg/ml, genetic background: ΔmarA
[15] = 1.9 µg/ml, genetic background: Δrob
[16] = 1.9 µg/ml, genetic background: ΔsoxS
[17] = 3.7 µg/ml, genetic background: wild type
[18] = 3.7 µg/ml, genetic background: ΔmarA
[19] = 3.7 µg/ml, genetic background: Δrob
[20] = 3.7 µg/ml, genetic background: ΔsoxS

`CC1(C)S[C@@H]2[C@H](NC(=O)Cc3ccccc3)C(=O)N2[C@H]1C(=O)O` [Penicillin G] was tested, and the “promoter activity interaction Z-score” value [1, 5] was -0.119 ± 0.09, the “promoter activity interaction Z-score” value [1, 6] was -0.131 ± 0.52 and the “promoter activity interaction Z-score” value [1, 7] was 0.0104 ± 0.26. For the same molecule, the “promoter activity interaction Z-score” value [1, 8] was 0.211 ± 0.039, the “promoter activity interaction Z-score” value [1, 9] was -0.14 ± 0.13 and the “promoter activity interaction Z-score” value [1, 10] was 0.592 ± 0.63. For the same molecule, the “promoter activity interaction Z-score” value [1, 11] was 0.28 ± 0.04, the “promoter activity interaction Z-score” value [1, 12] was 0.575 ± 0.16 and the “promoter activity interaction Z-score” value [1, 13] was -0.0936 ± 0.033. For the same molecule, the “promoter activity interaction Z-score” value [1, 14] was 0.128 ± 0.61, the “promoter activity interaction Z-score” value [1, 15] was -0.00373 ± 0.015 and the “promoter activity interaction Z-score” value [1, 16] was 0.229 ± 0.28. The “promoter activity interaction Z-score” value [1, 17] was 0.0671 ± 0.041, the “promoter activity interaction Z-score” value [1, 18] was 0.328 ± 0.92 and the “promoter activity interaction Z-score” value [1, 19] was 0.156 ± 0.023. The “promoter activity interaction Z-score” value [1, 20] was 0.14 ± 0.13, the “promoter activity interaction Z-score” value [2, 5] was -0.0595 ± 0.01 and the “promoter activity interaction Z-score” value [2, 6] was -0.219 ± 0.31. For the same molecule, the “promoter activity interaction Z-score” value [2, 7] was -0.0723 ± 0.22, the “promoter activity interaction Z-score” value [2, 8] was 0.0424 ± 0.095 and the “promoter activity interaction Z-score” value [2, 9] was 0.124 ± 0.25. For the same molecule, the “promoter activity interaction Z-score” value [2, 10] was -0.178 ± 0.24, the “promoter activity interaction Z-score” value [2, 11] was -0.0814 ± 0.19 and the “promoter activity interaction Z-score” value [2, 12] was 0.103 ± 0.11. The “promoter activity interaction Z-score” value [2, 13] was -0.36 ± 0.024, the “promoter activity interaction Z-score” value [2, 14] was -0.244 ± 0.026 and the “promoter activity interaction Z-score” value [2, 15] was -0.221 ± 0.14. For the same molecule, the “promoter activity interaction Z-score” value [2, 16] was 0.0691 ± 0.16, the “promoter activity interaction Z-score” value [2, 17] was -0.195 ± 0.22 and the “promoter activity interaction Z-score” value [2, 18] was -0.122 ± 0.053. For the same molecule, the “promoter activity interaction Z-score” value [2, 19] was 0.035 ± 0.11, the “promoter activity interaction Z-score” value [2, 20] was -0.0494 ± 0.053 and the “promoter activity interaction Z-score” value [3, 5] was -0.185 ± 0.12. For the same molecule, the “promoter activity interaction Z-score” value [3, 6] was -0.107 ± 0.0057, the “promoter activity interaction Z-score” value [3, 7] was -0.126 ± 0.1 and the “promoter activity interaction Z-score” value [3, 8] was -0.069 ± 0.047. For the same molecule, the “promoter activity interaction Z-score” value [3, 9] was -0.247 ± 0.14, the “promoter activity interaction Z-score” value [3, 10] was -0.0395 ± 0.093 and the “promoter activity interaction Z-score” value [3, 11] was -0.135 ± 0.1. The “promoter activity interaction Z-score” value [3, 12] was 0.069 ± 0.064, the “promoter activity interaction Z-score” value [3, 13] was -0.228 ± 0.13 and the “promoter activity interaction Z-score” value [3, 14] was 0.0369 ± 0.038. For the same molecule, the “promoter activity interaction Z-score” value [3, 15] was -0.142 ± 0.026, the “promoter activity interaction Z-score” value [3, 16] was 0.21 ± 0.0048 and the “promoter activity interaction Z-score” value [3, 17] was -0.333 ± 0.01. The “promoter activity interaction Z-score” value [3, 18] was -0.118 ± 0.043, the “promoter activity interaction Z-score” value [3, 19] was -0.11 ± 0.08 and the “promoter activity interaction Z-score” value [3, 20] was -0.156 ± 0.19. For the same molecule, the “promoter activity interaction Z-score” value [4, 5] was 0.195 ± 0.027, the “promoter activity interaction Z-score” value [4, 6] was -0.0479 ± 0.074 and the “promoter activity interaction Z-score” value [4, 7] was -0.032 ± 0.25. The “promoter activity interaction Z-score” value [4, 8] was 0.447 ± 0.11, the “promoter activity interaction Z-score” value [4, 9] was 0.206 ± 0.52 and the “promoter activity interaction Z-score” value [4, 10] was 0.589 ± 0.67. For the same molecule, the “promoter activity interaction Z-score” value [4, 11] was 0.432 ± 0.096, the “promoter activity interaction Z-score” value [4, 12] was 0.381 ± 0.3 and the “promoter activity interaction Z-score” value [4, 13] was -0.392 ± 0.093. For the same molecule, the “promoter activity interaction Z-score” value [4, 14] was 0.0358 ± 0.0037, the “promoter activity interaction Z-score” value [4, 15] was 0.00513 ± 0.15 and the “promoter activity interaction Z-score” value [4, 16] was 0.64 ± 0.076.
